Data on 17 compounds can be found in PubChem BioAssay (EPA / NIEHS).

“And” between values parts separate entries of the source, which are not always exact repeats. Identical values can stand only once. Some compounds were tested as several samples or in several runs, with calls that do not always agree. The source made the active and inactive calls. Rule for the calls: active = hit-call score of the fitted dose curve at least 0.9, where 1 is the maximum; inactive = score below 0.9.

What is called AC50 is the concentration giving half of the maximal activity seen.

Read-out in experiment [1]: Urokinase-type plasminogen activator receptor (uPAR), PLAUR (gene 5329)
As to the kind of experiment: BSK_4H_uPAR: BioMAP Diversity Plus: 4H Assay for Urokinase-type plasminogen activator receptor (uPAR) Biomarker Activity (AID 2283030). Conditions: primary human endothelial cells (HUVEC); actives raise or lower the signal. Summed up:
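Human umbilical vein endothelial cells in the 4H system, 24 h after chemical dosing. Cell-surface uPAR measured by ELISA, fitted in both directions versus DMSO; cytotoxicity checked by SRB total protein in parallel cultures.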

Read-out in experiment [2]: Vascular endothelial growth factor receptor 2 (Homo sapiens) (UniProt P35968)
Put plainly: BSK_4H_VEGFRII: BioMAP Diversity Plus: 4H Assay for Vascular endothelial growth factor receptor 2 (VEGFR2) Biomarker Activity (AID 2283031).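 For AC50: cell-surface VEGFR2 protein level quantified by ELISA.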 The settings on record: primary human endothelial cells (HUVEC); actives raise or lower the signal. The method, boiled down: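 Primary human umbilical vein endothelial cells (4H system), 24 h exposure; cell-surface VEGFR2 measured by ELISA. Bidirectional fitting versus DMSO; cytotoxicity checked in parallel by SRB total-protein staining.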

Read-out in experiment [3]: Human Leukocyte Antigen - DR isotype (HLADR), HLA-DRA (gene 3122)
As to the kind of experiment: BSK_BE3C_HLADR: BioMAP Diversity Plus: BE3C Assay for Human Leukocyte Antigen - DR isotype (HLADR) Biomarker Activity (AID 2283032). The settings on record: primary human bronchial epithelial cells; actives raise or lower the signal. The method, boiled down: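 ELISA read-out of HLA-DR on human lung bronchial epithelial primary cells, measured 24 h post-dosing. Both increases and decreases were scored relative to DMSO vehicle.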

Read-out in experiment [4]: Vascular cell adhesion molecule 1 (VCAM1), VCAM1 (gene 7412)
As to the kind of experiment: BSK_4H_VCAM1: BioMAP Diversity Plus: 4H Assay for Vascular cell adhesion molecule 1 (VCAM1) Biomarker Activity (AID 2283033).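 For outcome: cell-surface VCAM-1 protein measured by ELISA.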 The settings on record: primary human endothelial cells (HUVEC); actives raise or lower the signal. The method, boiled down: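 ELISA read-out of VCAM-1 on human umbilical vein endothelium 24 hours after chemical dosing; gain or loss of signal was fitted relative to DMSO, with sulforhodamine B staining of parallel cultures flagging overt cytotoxicity.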

Read-out in experiment [5]: Interferon-gamma inducible Protein 10 (IP10), CXCL10 (gene 3627)
As to the kind of experiment: BSK_BE3C_IP10: BioMAP Diversity Plus: BE3C Assay for Interferon-gamma inducible Protein 10 (IP10) Biomarker Activity (AID 2283034). The settings on record: primary human bronchial epithelial cells; actives raise or lower the signal. The method, boiled down: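 Chemical is dosed onto human lung bronchial epithelial primary cells, cultures are incubated 24 h, and IP-10 is then quantified by ELISA. Gain or loss of signal is fitted in both directions relative to DMSO.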

Read-out in experiment [6]: Monokine induced gamma interferon (MIG), CXCL9 (gene 4283)
As to the kind of experiment: BSK_BE3C_MIG: BioMAP Diversity Plus: BE3C Assay for Monokine induced gamma interferon (MIG) Biomarker Activity (AID 2283035). The settings on record: primary human bronchial epithelial cells; actives raise or lower the signal. Summed up:
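ELISA read-out of MIG in human lung bronchial epithelial primary cultures, 24 h post-dosing. Bidirectional curve fit vs DMSO baseline.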

Read-out in experiment [7]: Transforming growth factor beta 1 (TGFb1), TGFB1 (gene 7040)
Put plainly: BSK_BE3C_TGFb1: BioMAP Diversity Plus: BE3C Assay for Transforming growth factor beta 1 (TGFb1) Biomarker Activity (AID 2283036;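 for outcome: TGF-b1 protein level measured by ELISA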). The settings on record: primary human bronchial epithelial cells; actives raise or lower the signal. The method, boiled down:
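Primary human lung bronchial epithelial cells; compound exposure 24 h; TGF-b1 by ELISA; bidirectional fit, DMSO baseline. Parallel SRB total-protein staining for cytotoxicity.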

Read-out in experiment [8]: Plasminogen activator inhibitor-1 (PAI1), SERPINE1 (gene 5054)
As to the kind of experiment: BSK_BE3C_PAI1: BioMAP Diversity Plus: BE3C Assay for Plasminogen activator inhibitor-1 (PAI1) Biomarker Activity (AID 2283037). The settings on record: primary human bronchial epithelial cells; actives raise or lower the signal. The method, boiled down:
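Primary human lung bronchial epithelial cells; chemical dosing; 24 h; PAI-1 measured by ELISA; bidirectional fit referenced to DMSO as negative control.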

Read-out in experiment [9]: urokinase plasminogen activator (uPA), PLAU (gene 5328)
As to the kind of experiment: BSK_BE3C_uPA: BioMAP Diversity Plus: BE3C Assay for urokinase plasminogen activator (uPA) Biomarker Activity (AID 2283038).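 For outcome: uPA protein level quantified by ELISA in cell cultures; uPA read one day after compound addition.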 Conditions: primary human bronchial epithelial cells; actives raise or lower the signal. Summed up: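 Primary human bronchial epithelial cells, uPA measured by ELISA 24 h after dosing. Bidirectional change relative to DMSO; cytotoxicity checked in parallel cultures by sulforhodamine B total-protein staining.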

Read-out in experiment [10]: Urokinase-type plasminogen activator receptor (uPAR), PLAUR (gene 5329)
Put plainly: BSK_BE3C_uPAR: BioMAP Diversity Plus: BE3C Assay for Urokinase-type plasminogen activator receptor (uPAR) Biomarker Activity (AID 2283039).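 For outcome: cells exposed to compound for one day before measurement.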 Conditions: primary human bronchial epithelial cells; actives raise or lower the signal. The method, boiled down: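 Human bronchial epithelial primary cells; chemical exposure 24 h; uPAR by ELISA; bidirectional fit vs DMSO control.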

For `CCc1c(Br)c(Br)c(Br)c(Br)c1Br`, the result in experiment [1], in experiment [2], in experiment [3], in [4], in experiment [5] and in experiment [6] was inactive. For the same compound, the result in [7], in experiment [8], in experiment [9] and in experiment [10] was inactive.
With `CCCCCCC(C)OC(=O)CCCCC(=O)OC(C)CCCCCC` (configuration not stated), the result in [1], in [2], in experiment [3], in [4], in [5] and in [6] was inactive. The result in [7], in experiment [8], in experiment [9] and in experiment [10] was inactive.
As for `CCCCNc1ccccc1`, the outcome in experiment [1], in experiment [2], in experiment [3], in experiment [4], in experiment [5] and in [6] was inactive. The outcome in [7], in experiment [8], in [9] and in experiment [10] was inactive.
Take `Oc1ccc(Nc2ccccc2)cc1`: the AC50 was 3.14 µM (active) in experiment [1]; 20 µM (active) in experiment [4]; 3.97 µM (active) in experiment [5]; 5.46 µM (active) in [7]; 7.39 µM (active) in experiment [8]. Moreover, the outcome in experiment [2], in experiment [3], in experiment [6], in [9] and in experiment [10] was inactive.
For the compound `O=C(O)C(F)(F)C(F)(F)C(F)(F)C(F)(F)C(F)(F)C(F)(F)C(F)(F)C(F)(F)C(F)(F)C(F)(F)C(F)(F)C(F)(F)F`, the result in experiment [1], in experiment [3], in experiment [5], in experiment [6], in [8] and in [9] was inactive. In addition, the result in experiment [10] was inactive. Besides, the AC50 is 22 µM (active) and 11.1 µM (active) in experiment [2]; 3.66 µM (active) and 1.18 µM (active) in experiment [4].
On to `Nc1ccc([N+](=O)[O-])cc1O`, for which the result in experiment [1], in experiment [2], in experiment [3], in experiment [4], in experiment [5] and in experiment [6] was inactive. For the same compound, the outcome in experiment [7], in experiment [8] and in experiment [9] was inactive. In addition, the concentration at half-maximal activity (AC50) in experiment [10] was 20 µM (active).
Take `C#C[C@]1(O)CC[C@H]2[C@@H]3CCc4cc(OC)ccc4[C@H]3CC[C@@]21C`: the result in experiment [1], in experiment [2], in experiment [4], in [5], in experiment [6] and in experiment [7] was inactive. Besides, the result in experiment [8], in [9] and in experiment [10] was inactive. Further, the concentration at half-maximal activity (AC50) in experiment [3] is 6.9 µM (active).
Turning to `CCCCOCCOCCOC(=O)CCCCC(=O)OCCOCCOCCCC`, the outcome in experiment [1], in [2], in experiment [3], in [4], in experiment [5] and in [6] was inactive. Moreover, the outcome in experiment [7], in experiment [8], in [9] and in experiment [10] was inactive.
On to `CCCCCCCOC(=O)c1ccccc1C(=O)OCCCCCCC`, for which the AC50 in experiment [1] was 4.08 µM (active). Moreover, the result in [2], in experiment [3], in [4], in [5], in experiment [6] and in experiment [7] was inactive. In addition, the outcome in experiment [8], in [9] and in [10] was inactive.
Regarding `C=CC/C=C/C/C=C/C/C=C/C`, the outcome in experiment [1], in experiment [2], in [3], in experiment [4], in experiment [5] and in experiment [6] was inactive. The outcome in experiment [7], in experiment [8], in experiment [9] and in [10] was inactive.
Consider `O=C(O)C(F)(OC(F)(F)C(F)(OC(F)(F)C(F)(F)C(F)(F)F)C(F)(F)F)C(F)(F)F` (configuration not stated), for which the outcome in experiment [1], in experiment [2], in experiment [3], in experiment [4], in experiment [5] and in experiment [6] was inactive. Also, the result in experiment [8], in experiment [9] and in experiment [10] was inactive.
For `O=P(O)(O)OCCC(F)(F)C(F)(F)C(F)(F)C(F)(F)C(F)(F)C(F)(F)F`, the result in experiment [1], in [2], in experiment [3], in experiment [4], in experiment [5] and in experiment [6] was inactive. Besides, the outcome in [8], in [9] and in experiment [10] was inactive. Moreover, in experiment [4], the AC50 was 6.01 µM (active).
Regarding `CCc1ccc(C(c2ccc(CC)cc2)C(Cl)Cl)cc1`, the AC50 is 32.3 µM (active) in experiment [1]; 13.1 µM (active) in experiment [2]; 13.6 µM (active) in [3]; 28.5 µM (active) in experiment [4]; 20 µM (active) in [5]; 20 µM (active) in [8]. Also, the outcome in experiment [6], in experiment [7], in experiment [9] and in [10] was inactive.
For the compound `C=C(C)C(=O)OCC(F)(F)C(F)(F)C(F)(F)F`, the result in experiment [1], in experiment [2], in experiment [3], in experiment [4], in experiment [5] and in experiment [6] was inactive. Besides, the outcome in [8], in [9] and in experiment [10] was inactive.
On to `CC(=O)Nc1ccc(N=Nc2cc(C)ccc2O)cc1`, for which the outcome in [1], in [2], in [3], in experiment [4], in experiment [6] and in [7] was inactive. For the same compound, the outcome in experiment [8], in experiment [9] and in experiment [10] was inactive. Moreover, the AC50 in experiment [5] is 29.7 µM (active).
On to `O[Si](c1ccccc1)(c1ccccc1)c1ccccc1`, for which the AC50 is 4.82 µM (active) in experiment [1], 29.5 µM (active) in [2], 14.8 µM (active) in experiment [4] and 8.71 µM (active) in experiment [8]. For the same compound, the result in experiment [3], in experiment [5], in experiment [6], in [7], in experiment [9] and in [10] was inactive.
Regarding `O=C(O)C(F)(F)C(F)(F)C(F)(F)C(F)(F)C(F)(F)C(F)(F)C(F)(F)C(F)(F)Cl`, the outcome in [1], in experiment [2] and in experiment [4] was inactive. Moreover, the AC50 in experiment [3] was 18.2 µM (active) and 17.6 µM (active); in experiment [4], 56.8 µM (active); in experiment [5], 18.3 µM (active) and 17.9 µM (active); in [6] it was 46.6 µM (active) and 46.5 µM (active); in [8], 18 µM (active) and 12.2 µM (active); in experiment [9], 45.7 µM (active) and 45.8 µM (active). The AC50 in [10] is 48.6 µM (active) and 44.4 µM (active).
